Source: ChEMBL document CHEMBL3988442, “University of Dundee, Small-Polar-MMV Screening Library” (2021)
About 960 (1.5%) of roughly 66,000 compounds showed an effect of 50% or more. The full list was thinned out, with strong results kept by preference.

Test system: Trypanosoma brucei
Assay: Trypanosoma brucei 72 hour study
Type: functional, organism-based
Design: scale not given: in the data most compounds retested in dose-response had high values

CNc1ccnc(NCCC(=O)Nc2ccccc2C)n1
Percent Effect (30 µM, 30.03 µM): 51.25%

CNc1ccnc(NCC(=O)Nc2cc(C)ccc2OC)n1
Percent Effect (30 µM, 30.03 µM): 42.18%

COc1ccccc1NC(=O)CCNC(=O)c1ccoc1
Percent Effect (30 µM, 30.03 µM): -15.64%

CN(C)C(=O)[C@H]1C[C@H]2[C@H](CCN2Cc2ccc3c(c2)OCO3)O1.O=C(O)C(F)(F)F
Percent Effect (30 µM, 30.03 µM): 17.59%

Cl.N#Cc1ccc(CNCC2(c3ccccc3)CCOCC2)cc1
Percent Effect (30.3 µM, […]): 24.88%

Cc1cccc(C(=O)N2CC[C@]3(C[C@H](OCc4ccccn4)CO3)C2)c1.O=C(O)C(F)(F)F
Percent Effect (30.3 µM, […]): -74.39%

O=C(NCc1ccccn1)[C@]12COC[C@H]1CN(Cc1ccccc1F)C2.O=C(O)C(F)(F)F.O=C(O)C(F)(F)F
Percent Effect (30.3 µM, […]): -30.47%

Cc1nc(CN2CC3(CCN(c4ncccn4)C3)CC2=O)cs1.O=C(O)C(F)(F)F (stereo not given)
Percent Effect (30 µM, 30.03 µM): -28.21%

COCCNC(=O)CCn1ncc2c(Cl)cccc21
Percent Effect (30.3 µM, […]): -10.63%

CN1CCN(c2ccccc2NC(=O)NCCc2ccc(O)cc2)CC1
Percent Effect (30.3 µM, […]): 8.397%

CN1CCN(c2ccccc2NC(=O)NCC[S+](C)[O-])CC1 (stereo not given)
Percent Effect (30.3 µM, […]): 11.12%

CN1CCN(c2ccccc2NC(=O)NCCc2ccccc2)CC1
Percent Effect (30.3 µM, […]): 100.1%

O=C(O)C(F)(F)F.O=C1[C@@H]2CCN(Cc3ccoc3)C[C@@H]2OCCN1c1ccccc1
Percent Effect (30 µM, 30.03 µM): 19.86%

CC(C)c1cccc(CSc2nnc(CN3CCCC3=O)o2)n1
Percent Effect (30 µM, 30.03 µM): -4.842%

CC(C)Oc1ccc(CSc2nnc(CN3CCCC3=O)o2)cc1
Percent Effect (30 µM, 30.03 µM): 72.7%

O=C1CCCN1Cc1nnc(SCc2ccc3c(c2)CCC3)o1
Percent Effect (30 µM, 30.03 µM): 47.68%

O=C(Cc1ccccn1)N1CC[C@]2(C[C@@H](Oc3ncccc3F)CO2)C1.O=C(O)C(F)(F)F.O=C(O)C(F)(F)F
Percent Effect (30 µM, 30.03 µM): -12.46%

CN(CCCn1cnc2c(N)ncnc21)Cc1ccccc1
Percent Effect (30 µM, 30.03 µM): -6.688%

CNC(=O)c1cc2c(nc1N(C)C)CCN(c1ncc(F)cn1)CC2.O=C(O)C(F)(F)F
Percent Effect (30.3 µM, […]): -8.544%

OCC1CCCN1c1cc(NCCc2ccsc2)ncn1 (stereo not given)
Percent Effect (30 µM, 30.03 µM): 6.798%

Cc1cc(NC(=O)NCCO)nn1-c1ccc(Cl)cc1Cl
Percent Effect (30 µM, 30.03 µM): -0.9538%

O=C(CN1C(=O)CC2(CCCC2)C1=O)NCCc1nccs1
Percent Effect (30 µM, 30.03 µM): -3.261%

CN(Cc1ccncc1)CC1CCCN(CCc2ccc(Cl)cc2)C1 (stereo not given)
Percent Effect (30 µM, 30.03 µM): 15.49%

CN(Cc1cccc(O)c1)CC1CCCN(CCc2ccc(Cl)cc2)C1 (stereo not given)
Percent Effect (30 µM, 30.03 µM): 55.85%

Cc1nc[nH]c1CN(C)CC1CCCN(CCc2ccc(Cl)cc2)C1 (stereo not given)
Percent Effect (30 µM, 30.03 µM): 61.25%

COc1ccc(CCN2CCCC(CN(C)Cc3[nH]cnc3C)C2)cc1 (stereo not given)
Percent Effect (30 µM, 30.03 µM): 11.78%

CN(Cc1ccccc1O)CC1CCCN(CCc2ccc(Cl)cc2)C1 (stereo not given)
Percent Effect (30 µM, 30.03 µM): 6.545%

CN(Cc1cnc(N)nc1)CC1CCCN(CCc2ccc(Cl)cc2)C1 (stereo not given)
Percent Effect (30 µM, 30.03 µM): -6.233%

Cc1ccc(NC(C)(C)c2nnnn2-c2ccc(Cl)cc2)c(C)c1
Percent Effect (30 µM, 30.03 µM): -23.29%

Cc1nc2cc(C3CCN(Cc4ccccc4F)C3)nn2c(O)c1C (stereo not given)
Percent Effect (30.3 µM, […]): 14.24%
